Screens (PubChem BioAssay)
Sampled rows, rich in hits. Any-hit rate of the full collection: about 3.5%.
Pf apPOL block: Pf-apPOL DNA polymerase inhibition; Recombinant Pf-apPOL, molecular beacon fluorescence, 1.5 h; inhibition, % at 10 µM; hit rate 0.25% among 210,000
mHTT CaM bind: inhibitors of human mutant huntingtin-calmodulin interaction | P42858 | AlphaScreen His-mHTT/GST-CaM binding, luminescence | inhibition, % at 15 µM | hit rate 3.6% among 190,000
Hits are given with their value. Rule as the data show it: active = inhibition above about 50%; inactive = the rest.

CN(CC(=O)N1N=C(c2ccccc2F)CC1c1ccccc1F)C(=O)C1CC1 (stereo not drawn) was read as Pf apPOL block inactive and mHTT CaM bind inactive.
Screening Cc1cccc(COC[C@H](Cc2ccccc2)N2CCN(C(=O)c3cc(Cl)cc(Cl)c3)CCC2=O)c1 returned Pf apPOL block inactive and mHTT CaM bind inactive.
For COc1ccc(-c2c(C#N)c(N)n3c(nc4ccccc43)c2C#N)cc1 the results were Pf apPOL block inactive and mHTT CaM bind 94.
`CCN(C)c1nc(-c2cccc(F)c2)c2c(N)n(-c3cc(F)ccc3F)nc2n1` gave Pf apPOL block inactive and mHTT CaM bind 54.
For COc1ccc(C(=O)CC2(O)C(=O)N(CCc3ccccc3)c3ccccc32)cc1[N+](=O)[O-] (stereo not drawn) the results were Pf apPOL block inactive and mHTT CaM bind 71.
For Cc1c(Cl)cccc1NC(=O)C(=O)NCc1ccncc1 the results were Pf apPOL block inactive and mHTT CaM bind inactive.
Oc1ccc(Cl)cc1C1=NNC(c2ccccc2F)C1 (stereo not drawn) was read as Pf apPOL block inactive and mHTT CaM bind 54.
Screening COc1ccccc1C1N(c2ccc(Cl)cc2)C(=O)C2CCCN21 (stereo not drawn) returned Pf apPOL block inactive and mHTT CaM bind 50.
C=CCOc1ccccc1/C=C1/C(=O)N(c2ccc(Cl)c(Cl)c2)N=C1C was read as Pf apPOL block inactive and mHTT CaM bind inactive.
For Cc1ccc(N=C2NC(=O)/C(=C/c3ccco3)S2)cc1 the results were Pf apPOL block inactive and mHTT CaM bind 69.0.
Screening CCOc1cc(CNc2ccccc2SC)ccc1O returned Pf apPOL block inactive and mHTT CaM bind inactive.
COC(=O)C(C)Oc1ccc2cc(-c3ccc(OC)cc3OC)c(=O)oc2c1 (stereo not drawn) was read as Pf apPOL block inactive and mHTT CaM bind inactive.
`O=[N+]([O-])c1ccc(C2Nc3cc(Br)ccc3C3C=CCC32)cc1` (stereo not drawn) gave mHTT CaM bind inactive.
`O=C(CCN1CCCC1)Nc1cccc(Br)c1` gave Pf apPOL block inactive and mHTT CaM bind inactive.
For O=C1CC(NCCCN2CCOCC2)C(=O)N1c1ccc(N=Nc2ccccc2)cc1 (stereo not drawn) the results were Pf apPOL block inactive and mHTT CaM bind inactive.
`O=C1CC[C@@H](O)CCN1CC[C@H](Sc1ccccc1)c1ccccc1` gave Pf apPOL block inactive and mHTT CaM bind inactive.
Screening C=CCn1c(=O)c(C(=O)Nc2ncccc2C)c(O)c2ccccc21 returned Pf apPOL block inactive and mHTT CaM bind 98.
For c1ccc(-c2csc(NCc3ccco3)n2)cc1 the results were Pf apPOL block inactive and mHTT CaM bind inactive.
Cc1ccc(C2C3=C(Nc4ncnn42)c2ccccc2OC3c2cccc(F)c2)cc1 (stereo not drawn) was read as Pf apPOL block inactive and mHTT CaM bind 53.0.
`Cc1ccc(C2=N/C(=C\c3ccccc3I)C(=O)O2)cc1[N+](=O)[O-]` gave Pf apPOL block inactive and mHTT CaM bind inactive.
Screening Cc1ccccc1Cn1cc(SCC(=O)N2CCCCC2)c2ccccc21 returned Pf apPOL block inactive and mHTT CaM bind 86.0.
O=C(c1c(F)cccc1F)N1CCCC1c1ccccc1F (stereo not drawn) was read as Pf apPOL block inactive and mHTT CaM bind inactive.
For Cc1ccc(-c2cc(C(=O)NCCN3CCOCC3)c3ccccc3n2)cc1 the results were Pf apPOL block inactive and mHTT CaM bind inactive.
For CS(=O)(=O)N1N=C(c2c(-c3ccccc3)c3cc(Cl)ccc3[nH]c2=O)CC1c1ccccc1 (stereo not drawn) the results were Pf apPOL block inactive and mHTT CaM bind 67.0.
CNC(=O)c1c(NC(C)=O)sc2c1CCCCC2 was read as Pf apPOL block inactive and mHTT CaM bind inactive.
CC(C)CCNC(=O)C1C2C(=O)N(Cc3ccccc3)CC23C=CC1(C)O3 (stereo not drawn) was read as Pf apPOL block inactive and mHTT CaM bind inactive.
For CCc1nc(-n2cccc2)sc1C(=O)Nc1ccc(C)c(F)c1 the results were Pf apPOL block inactive and mHTT CaM bind inactive.
Cc1ccc(/C=C2\N=C(c3cccc(F)c3)OC2=O)cc1 was read as Pf apPOL block 63 and mHTT CaM bind inactive.
`COc1ccc(-c2ccc(OC)c([C@H]3[C@@H]4C=CCC[C@@]4(C)C(=O)N3Cc3ccccc3)c2)cc1OC` gave Pf apPOL block inactive and mHTT CaM bind 76.
`Cc1nccn1-c1cc(NCCNC(=O)Nc2ccc(F)c(Cl)c2)ncn1` gave Pf apPOL block inactive and mHTT CaM bind inactive.
Screening COc1ccc(Cl)cc1NC(=O)C(=O)NCCCN1CCOC(c2ccccc2)C1 (stereo not drawn) returned Pf apPOL block inactive and mHTT CaM bind inactive.
For CCNC(=O)N(C)CC(=O)N1N=C(c2ccccc2Cl)CC1c1ccccc1F (stereo not drawn) the results were Pf apPOL block inactive and mHTT CaM bind inactive.
CC1CCCCN1Cc1cc(=O)oc2cc3c(cc12)OCO3 (stereo not drawn) was read as Pf apPOL block inactive and mHTT CaM bind inactive.
Screening COc1ccc(N2CCC(C(=O)Nc3ccc(F)cc3)C2=O)cc1 (stereo not drawn) returned Pf apPOL block inactive and mHTT CaM bind inactive.
For Cc1ccc(C)c(C(=O)Nc2ccc3c(c2)Sc2ncccc2C(=O)N3C)c1 the results were Pf apPOL block inactive and mHTT CaM bind inactive.
Cc1ccc(Cl)cc1N1CCN(CCNC(=O)c2csc3c2CCCC3)CC1 was read as Pf apPOL block inactive and mHTT CaM bind inactive.
`CC(=O)Nc1cccc(N=Cc2cc(Cc3ccccc3Cl)cc([N+](=O)[O-])c2O)c1` gave Pf apPOL block inactive and mHTT CaM bind 98.
`Cc1ccnc(NC(=O)CSc2nc(C)cc(C)n2)c1` gave Pf apPOL block inactive and mHTT CaM bind inactive.
Screening COc1ccc(-c2ncnn2-c2cccc(C(F)(F)F)c2)cc1OC returned Pf apPOL block inactive and mHTT CaM bind inactive.
`Cc1c(S(=O)(=O)N2CCN(C3c4ccccc4-c4ccccc43)CC2)cnn1-c1ccccc1` gave Pf apPOL block inactive.
For C=CCN1C(=O)/C(=C2\SC(N3CC(C)OC(C)C3)=NC2=O)c2cc(Br)ccc21 (stereo not drawn) the results were mHTT CaM bind 54.
Screening CC1=CC(=O)C=C(C)C1=NS(=O)(=O)c1ccccc1 returned Pf apPOL block inactive and mHTT CaM bind inactive.
Screening O=C(CSc1cn(Cc2ccc(F)cc2)c2ccccc12)N1CCCCCC1 returned Pf apPOL block inactive and mHTT CaM bind 70.0.
Screening O=C(Nc1ccc2c(c1)OCO2)C1CCCN(c2cn[nH]c(=O)c2)C1 (stereo not drawn) returned Pf apPOL block inactive and mHTT CaM bind 63.
For CN(C)S(=O)(=O)N1CCC(c2nnc(C(F)(F)F)o2)CC1 the results were Pf apPOL block inactive and mHTT CaM bind inactive.
Screening O=C1c2cccc(Cl)c2C(=O)c2c1cccc2N1CCOCC1 returned Pf apPOL block inactive and mHTT CaM bind 88.
Screening COc1ccc(/C=C2\SC(=O)N(CN3CCOCC3)C2=O)c(OC)c1 returned Pf apPOL block inactive and mHTT CaM bind inactive.
For Cn1nc(C(=O)NCc2ccc(Cl)cc2)c2c1CCN(C(=O)C1CCCC1)C2 the results were Pf apPOL block inactive and mHTT CaM bind 92.3.
CCN1CCN(c2ncc3c(n2)CCN(Cc2cccc(OC)c2OC)C3)CC1 was read as Pf apPOL block inactive and mHTT CaM bind inactive.
O=C(Cc1ccccc1)NC1CC(=O)N(Cc2ccccc2)C1 (stereo not drawn) was read as Pf apPOL block inactive and mHTT CaM bind inactive.
`CCN(CC)c1ccc(Nc2nc(-c3ccncc3)cs2)cc1` gave Pf apPOL block inactive and mHTT CaM bind 85.
For COc1cc(C2NC(=O)NC(C)=C2C(=O)Nc2ccc(F)c(F)c2)ccc1O (stereo not drawn) the results were Pf apPOL block inactive and mHTT CaM bind inactive.
For Cc1[nH]c2ccccc2c1C(c1ccncc1)N1CCC(C)CC1 (stereo not drawn) the results were Pf apPOL block inactive and mHTT CaM bind inactive.
